18 compounds from PubChem BioAssay AID720597 (Broad Institute, 2013) can be followed below.

Potency and affinity values are given separately. Activity calls are given as the source filed them.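 The calls were made as follows: active = fitted half-maximal dose no more than twice the top valid tested dose, for compounds that lower signal; inconclusive = fit invalid, or curve flat with activity between -70 and -30; inactive = potency past limit, curve flat within ±30, or signal increasing.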

For this experiment, the target named is NAD-dependent protein deacylase sirtuin-5, mitochondrial (Homo sapiens) (UniProt Q9NXA8). Description: SIRT5 deacylase inhibitors, dose response, biochemical, fluorescence imaging, cherry-pick, set 6 (AID 720597).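 Also: lower AMC signal can also come from blocking the trypsin step.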 Conditions: Purified SirT5, succinyl-peptide-AMC/trypsin fluorescence; series mostly up to 15 µM.
NAD-dependent protein deacylase sirtuin-5, mitochondrial (Homo sapiens), sequence (Q9NXA8 whole entry, looked up): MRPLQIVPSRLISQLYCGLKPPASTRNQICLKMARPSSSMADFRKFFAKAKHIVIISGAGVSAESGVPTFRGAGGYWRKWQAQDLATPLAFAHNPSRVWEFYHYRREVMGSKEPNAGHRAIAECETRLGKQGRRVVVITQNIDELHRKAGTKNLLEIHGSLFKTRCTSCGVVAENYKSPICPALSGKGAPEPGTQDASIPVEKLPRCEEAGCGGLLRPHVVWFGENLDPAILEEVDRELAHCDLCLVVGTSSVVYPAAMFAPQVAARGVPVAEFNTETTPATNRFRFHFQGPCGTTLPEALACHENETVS

Turning to `O=C(CSc1nnc(-c2ccco2)n1-c1ccccc1)Nc1ccc(F)cc1`, the outcome was inactive.
With `C[C@@H]1CN([C@@H](C)CO)C(=O)c2cccc(NC(=O)c3ccncc3)c2O[C@@H]1CN(C)S(C)(=O)=O` the entry was “inactive”.
Take `Cc1ccc(S(=O)(=O)Nc2ccc3c(c2)CC(=O)N([C@@H](C)CO)C[C@@H](C)[C@H](CN(C)Cc2ccc(Oc4ccccc4)cc2)O3)cc1`: the call was inactive.
Next, `CC(C)CC#Cc1ccc2c(c1)O[C@@H](CN(C)C(=O)c1cccc(F)c1)[C@H](C)CN([C@@H](C)CO)S2(=O)=O`: “inactive”.
On to `COc1ccc(CN(C)C[C@H]2Oc3ccc(NS(=O)(=O)c4ccc(Cl)cc4)cc3CC(=O)N([C@@H](C)CO)C[C@@H]2C)cc1`, for which the call was inactive.
In the case of `C[C@H]1CN([C@@H](C)CO)C(=O)Cc2cc(NS(=O)(=O)c3ccccc3)ccc2O[C@H]1CN(C)Cc1ccc(C(=O)Nc2ccccc2N)cc1`, the result was inactive.
For `C[C@H](O)C#Cc1ccc2c(c1)O[C@H](CN(C)Cc1ccc(-c3ccccc3)cc1)[C@@H](C)CN([C@@H](C)CO)S2(=O)=O`, the compound was classed as inactive.
With `CN(C)C(=O)c1cccc(-c2ccc([C@@H]3[C@H](CO)N4CCCCN(S(C)(=O)=O)C[C@@H]34)cc2)c1` the entry was “inactive”.
Next, `Cc1noc(C)c1S(=O)(=O)Nc1ccc2c(c1)C(=O)N([C@H](C)CO)C[C@H](C)[C@@H](CN(C)Cc1ccc(C(F)(F)F)cc1)OCCCC[C@H](C)O2`: “inactive”; `COc1ccc(C#Cc2ccc([C@H]3[C@H]4CN(C(=O)c5cccnc5)CC(=O)N4[C@H]3CO)cc2)cc1`: “inactive”.
Next, `C[C@@H]1CCCCO[C@@H](CN(C)S(=O)(=O)c2ccc(F)cc2)[C@H](C)CN([C@@H](C)CO)C(=O)c2cc(NC(=O)Nc3ccc4c(c3)OCO4)ccc2O1`: “inactive”.
Consider `C[C@@H]1CN([C@@H](C)CO)C(=O)c2cccc(NC(=O)c3nc4ccccc4s3)c2O[C@H]1CN(C)Cc1ccc(C(F)(F)F)cc1`, for which the call was inactive.
Next, `C[C@H]1CN([C@@H](C)CO)S(=O)(=O)c2ccc(/C=C/c3ccccc3)cc2O[C@@H]1CN(C)C(=O)Nc1ccc(F)cc1`: “inactive”; `Cc1ccc(S(=O)(=O)N(C)C[C@@H]2OCCCC[C@@H](C)Oc3ccc(NS(=O)(=O)c4ccc(F)cc4)cc3C(=O)N([C@@H](C)CO)C[C@H]2C)cc1`: “inactive”; `CO[C@@H](CN(C)Cc1ccc2c(c1)OCO2)[C@@H](C)CN(C(=O)Nc1ccc(F)cc1)[C@H](C)CO`: “inactive”.
Next, `CO[C@H]1CN(C)C(=O)c2cc(NC(=O)c3ccccc3F)ccc2OC[C@@H](C)NC[C@@H]1C`: “inactive”; `C/C=C/c1cnc2c(c1)C(=O)N([C@@H](C)CO)C[C@@H](C)[C@@H](CN(C)C(=O)NC1CCCCC1)O2`: “inactive”.
With `CCC(=O)N1CCCCN2[C@H](CO)[C@H](c3ccc(-c4cccc(C#N)c4)cc3)[C@@H]2C1` the entry was “inactive”.
